Test results: the supplement of paper PMC12350171
Where a name gives a salt, the structure may show the parent alone. Unmarked numbers belong to inactive results.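 Rule for the calls: active = normalised median growth AUC below 0.1 of DMSO control; inactive = AUC 0.1 or higher.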

The compounds below were run on S. enterica typhimurium tolC KO (assay: growth AUC normalised to DMSO control (median) (fraction of control); higher = less growth inhibition, active = hit call of the paper). Details: 20 µM.
Outline: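 After two overnight anaerobic passages, strains were inoculated at OD578 0.01 into mGAM in 96-well plates containing approved-drug library compounds at 20 μM and 1% DMSO. Growth was followed by reading OD578 hourly for 24 h within an anaerobic incubator. Area under the curve, taken by the trapezoidal rule up to the start of stationary phase, was normalised to same-plate vehicle wells, and the median of three biological replicates is listed.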
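Note: active when median AUC fell below 0.1.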

| Compound | growth AUC normalised to DMSO control |
| --- | --- |
| Cc1cc(/C=C/c2ccc3cc(N(C)C)ccc3[n+]2C)c(C)n1-c1ccccc1 [Pyrvinium pamoate] | 0.61 |
| CN1CCN(c2c(F)cc3c(=O)c(C(=O)O)cn(CCF)c3c2F)CC1 [Fleroxacin] | 0.00549 (active) |
| CC(C)OC(=O)C(C)(C)Oc1ccc(C(=O)c2ccc(Cl)cc2)cc1 [Fenofibrate] | 0.94 |
| CCC1(c2ccccc2)C(=O)NCNC1=O [Primidone] | 0.997 |
| COc1ccnc(C[S+]([O-])c2nc3cc(OC(F)F)ccc3[nH]2)c1OC (stereo not drawn) [Pantoprazole sodium] | 0.937 |
| CO/N=C1\CN(c2nc3c(cc2F)c(=O)c(C(=O)O)cn3C2CC2)CC1CN (stereo not drawn) [Gemifloxacin mesylate] | 0.0027 (active) |
| O=C(C1CCCCC1)N1CC(=O)N2CCc3ccccc3C2C1 (stereo not drawn) [Praziquantel] | 0.997 |
| CC(/C=C1\SC(=S)N(CC(=O)O)C1=O)=C\c1ccccc1 [Epalrestat] | 0.921 |
| CC(=O)Oc1ccc(C(c2ccc(OC(C)=O)cc2)c2ccccn2)cc1 [Bisacodyl] | 1.01 |
| Cn1c(=O)c2[nH]cnc2n(C)c1=O [Aminophylline] | 1.01 |
| N[C@@H](Cc1ccc(O)c(O)c1)C(=O)O [Levodopa] | 0.996 |
| CCCSS/C(CCO)=C(/C)N(C=O)Cc1cnc(C)nc1N [Prosultiamine] | 1.02 |
| O=P(O)(O)C(O)(Cc1cccnc1)P(=O)(O)O [Risedronic acid monohydrate] | 1 |
| NCCc1c[nH]cn1 [Histamine dihydrochloride] | 0.982 |
| O=C(NCCCN1CCOCC1)c1ccc(Cl)cc1 [Eprobemide] | 1 |
| CC[C@H]1OC(=O)C[C@@H](O)[C@H](C)[C@@H](O[C@@H]2O[C@H](C)[C@@H](O[C@H]3C[C@@](C)(O)[C@@H](O)[C@H](C)O3)[C@H](N(C)C)[C@H]2O)[C@@H](CC=O)C[C@@H](C)C(=O)/C=C/C(C)=C/[C@@H]1CO[C@@H]1O[C@H](C)[C@@H](O)[C@@H](OC)[C@H]1OC [Tylosin] | 0.721 |
| Cc1ncc(C[n+]2csc(CCO)c2C)c(N)n1 [Thiamine hydrochloride] | 0.996 |

| Compound | growth AUC normalised to DMSO control |
| --- | --- |
| CCOc1cc(N)c(Cl)cc1C(=O)NCC1CN(Cc2ccc(F)cc2)CCO1 (stereo not drawn) [Mosapride] | 0.722 |
| CCN1CCN(C(=O)N[C@@H](C(=O)N[C@@H]2C(=O)N3[C@@H]2SC(C)(C)[C@@H]3C(=O)O)c2ccccc2)C(=O)C1=O [Piperacillin sodium salt] | 0.00671 (active) |
| NNc1nncc2ccccc12 [Hydralazine hydrochloride] | 0.992 |
| C=C(CC)C(=O)c1ccc(OCC(=O)O)c(Cl)c1Cl [Ethacrynic acid] | 1.02 |
| CC(NN)c1ccccc1 (stereo not drawn) [Mebanazine] | 0.99 |
| Nc1nc2[nH]cc(CCc3ccc(C(=O)N[C@@H](CCC(=O)O)C(=O)O)cc3)c2c(=O)[nH]1 [Pemetrexed disodium] | 0.999 |
| Cc1ncc([N+](=O)[O-])n1CCO [Metronidazole] | 0.991 |
| Cc1[nH]cnc1CN1CCc2c(c3ccccc3n2C)C1=O [Alosetron hydrochloride] | 0.995 |
| CCOc1ccccc1C(N)=O [Ethenzamide] | 1 |
| CC(C)NC[C@H](O)COc1cccc2ccccc12 [(S)-(-)-Propranolol hydrochloride] | 0.986 |
| C[C@H](O)[C@H](O)[C@H]1CNc2[nH]c(N)nc(=O)c2N1 [Sapropterin dihydrochloride] | 0.977 |
| CN(CCCN1c2ccccc2CCc2ccccc21)CC(=O)c1ccc(Cl)cc1 [Lofepramine] | 0.957 |
| CC(C)NC[C@@H](O)COc1cccc2ccccc12 [(R) Propranolol hydrochloride] | 0.983 |
| O=C1C(=O)c2ccccc2C(O)=C1C1CCC(c2ccc(Cl)cc2)CC1 (stereo not drawn) [Atovaquone] | 1.01 |
| NC(N)=Nc1nc(CSCCN/C=N/S(=O)(=O)c2ccc(Br)cc2)cs1 [Ebrotidine] | 0.987 |
| O=C(O)c1cc(/N=N/c2ccc(S(=O)(=O)Nc3ccccn3)cc2)ccc1O [Sulfasalazine] | 1.01 |
